RORgamma inh = ROR gamma (mouse) transcription inhibition; P51450; Drosophila S2 Gal4-RORgamma UAS-luciferase reporter, 20 h; Potency, µM (highest dose often 53.6 µM), for inactives: at the top dose activity change, negative = inhibition, actives largely listed as inhibitors; hit rate 5.4% among 310,000; AID 2551; also: nearly all actives have a fitted effect of over 60% in size
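Drosophila Schneider cells stably carrying a metallothionein-driven Gal4 DBD–ROR gamma fusion and a UAS-Photinus luciferase reporter were exposed to compound for 1 hr, then induced with copper sulfate (700 uM final) for 20 hr at ambient temperature before luminescence reading.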
DT40 TDP1 CPT = DT40-hTDP1 cell growth loss with CPT; chicken DT40 Tdp1-/-;hTDP1 cells + 20 nM CPT, ATP luminescence, 48 h; Potency, µM (highest dose often 46.2 µM), for the others: top-dose activity change, negative = growth inhibition, usual class: inhibitors; hit rate 12% among 420,000; also: nearly all actives have a fitted effect of over 55% in size
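Chicken DT40 Tdp1-/- cells complemented with human TDP1, 400 cells/well, exposed to compounds plus 20 nM camptothecin for at least 48 h at 37 C; viability read as ATP content by CellTiter-Glo luminescence.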
TDP1 cell noCPT = qHTS for Inhibitors of human tyrosyl-DNA phosphodiesterase 1 (TDP1): qHTS in cells in absence of CPT; DT40 Tdp1-/- hTDP1 cells, no CPT, ATP luminescence, 48 h; Potency, µM (top dose mostly 46.2 µM), inactives show at the highest dose activity change, negative = growth inhibition, usual class: inhibitors; hit rate 15% among 420,000; AID 686978, 2013; also: nearly all actives have a fitted effect of over 55% in size
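Chicken DT40 Tdp1-/- cells stably complemented with human TDP1 were seeded at 400 cells/well with DMSO in place of 20 nM camptothecin. After compound pinning, cells grew at least 48 hr at 37 °C; viability read by CellTiter-Glo luminescence.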
Gal4-VP16 FLuc = inhibits Gal4-VP16 luciferase reporter, ROR gamma counter-screen. Drosophila S2 Gal4-VP16 UAS-luciferase, luminescence, 20 h. Potency, µM (doses to about 53.6 µM), for inactives: at the highest dose activity, negative = inhibition, most hits filed as inhibitors. hit rate 3.5% among 310,000;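 also: Gal4-VP16 expression switched on by copper sulfate through the metallothionein promoter; nearly all actives have a fitted effect of over 50% in size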
TDP1 inh = blocks human tyrosyl-DNA phosphodiesterase 1; hit rate 0.28% among 350,000; AID 485290; Potency, µM (doses to about 130 µM), for inactives: at the highest dose activity change, negative = inhibition, actives largely listed as inhibitors; recombinant TDP1, AlphaScreen DNA substrate cleavage; Q9NUW8; also: nearly all actives have a fitted effect of over 40% in size
Target sequence (Q9NUW8 whole entry, looked up): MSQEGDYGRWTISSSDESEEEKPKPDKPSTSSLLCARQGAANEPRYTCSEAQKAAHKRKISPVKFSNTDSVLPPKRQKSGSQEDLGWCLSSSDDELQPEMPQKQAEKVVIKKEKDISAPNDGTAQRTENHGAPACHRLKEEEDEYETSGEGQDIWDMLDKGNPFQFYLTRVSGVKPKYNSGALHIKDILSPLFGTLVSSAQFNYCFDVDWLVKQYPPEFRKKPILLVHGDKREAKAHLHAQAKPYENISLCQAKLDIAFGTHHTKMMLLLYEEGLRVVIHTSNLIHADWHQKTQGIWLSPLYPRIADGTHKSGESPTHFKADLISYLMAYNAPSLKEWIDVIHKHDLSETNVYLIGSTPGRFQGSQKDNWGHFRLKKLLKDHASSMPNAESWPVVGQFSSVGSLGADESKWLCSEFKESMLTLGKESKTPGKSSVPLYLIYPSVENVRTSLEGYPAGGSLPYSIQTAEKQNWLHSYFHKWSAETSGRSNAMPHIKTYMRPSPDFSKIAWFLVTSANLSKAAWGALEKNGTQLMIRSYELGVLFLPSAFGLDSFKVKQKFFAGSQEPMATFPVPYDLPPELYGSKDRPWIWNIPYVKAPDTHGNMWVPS
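Recombinant human Tdp1 (E. coli-expressed, 1 nM final) preincubated with compounds 15 min at room temperature, then 5'-biotin/3'-phosphotyrosine-FITC DNA substrate (15 nM final) added for 5 min. AlphaScreen beads (10 ug/ml final) added 10 min; cleavage lowers signal.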
Numbers without * were called inactive; ? = inconclusive; / = not tested or not shown; ! = not active in a repeat; [ ] = dose if it differs, or a comment. This is a sample that favours compounds with a hit; in the whole collection about 19% have one here. Calls follow the shape of the dose curve; as a rule, active = well fitted curve in the direction sought with a large enough effect; inconclusive = small, poorly fitted or top-dose-only effect, or another doubt; inactive = no such curve, though single readings can be large; an effect the other way counts as inactive or inconclusive. % is scaled to controls: 0 for no effect and ±100 for the full control effect; potency is read from the fitted curve at half-maximal effect.

SMILES | RORgamma inh | DT40 TDP1 CPT | TDP1 cell noCPT | Gal4-VP16 FLuc | TDP1 inh
O=C(c1cccc(C(=O)N2CCC(O)(c3ccccc3)CC2)c1)N1CCC(O)(c2ccccc2)CC1 | / | -2% | -20% | / | /
CCCCN(C(=O)c1cccc(-n2cccc2)c1)c1c(N)n(CCC)c(=O)[nH]c1=O | / | 5% | 4% | / | 50µM*
Cc1ccc(S(=O)(=O)CC(=O)N2CCN(c3ccc([N+](=O)[O-])cc3)CC2)cc1 | / | 13µM* | ? | / | 5%
Cc1ccccc1OCC(O)Cn1c(=N)n(Cc2ccccc2)c2ccccc21 (stereo not given) | -29% | 4.1µM* | 5.2µM* | ? | /
CC(C)CCNC(=O)c1onc(CSc2ccccc2)c1C(=O)NCCC(C)C | / | 23µM* | ? | / | /
CCOC(=O)c1cccc(NC(=O)c2cc3sccc3n2C)c1 | 39% | ? | 21µM* | 9% | 9%
O=C(CCCc1c[nH]c2ccccc12)NCCc1c[nH]c2ccccc12 | ? | ? | 16µM* | -5% | -4%
CCN(CC)c1ccc(/C=N/N=C(N)N)c(O)c1 | 7% | 0.65µM* | 0.65µM* | -9% | 7%
CCN(CC)C(=O)COc1ccc2c(-c3ccc(OC)cc3)cc(=O)oc2c1 | / | ? | ? | / | 79µM*
CCOC(=O)Cc1csc(NC(=S)NC(=O)c2ccc(Cl)cc2)n1 | 7.1µM* | ? | ? | ? | 3%
O=C(Cc1sc(Nc2ccccc2)nc1-c1ccccc1)NCc1ccccc1 | ? | 16µM* | ? | ? | -3%
O=C(CN(Cc1ccccc1)C(=O)c1cccc([N+](=O)[O-])c1)Nc1c(Cl)cc(Cl)cc1Cl | ? | 8.2µM* | 12µM* | 13% | 1%
O=C(COc1cccc(Cl)c1)N/N=C\c1cc2ccccc2nc1Cl | -4% | ? | ? | -10% | 8%
CCC(C(=O)NC1CCCC1)N(C(=O)Cn1nnc(-c2cccs2)n1)c1cnc2ccccc2c1 (stereo not given) | 11% | -10% | 4% | -22% | 2%
COc1cc(O)cc2occ(-c3ccc(O)cc3)c(=O)c12 | -4% | -10% | -16% | 0% | 3%
CCOc1cc(N2CCOCC2)c(OCC)cc1NC(=O)CN1C(=O)NC(Cc2ccccc2)C1=O (stereo not given) | -11% | 3% | -19% | -9% | 1%
COc1ccc(S(=O)(=O)c2nnn(-c3cccc(Cl)c3)c2N)cc1 | 20% | 12µM* | 21µM*! | 0% | 0%
CC(C)(C)n1nc2c(c1NC(=O)c1ccc(F)c(F)c1)CS(=O)(=O)C2 | -14% | 1% | 16µM* | 2% | 2%
Cc1ccc(CSc2n[nH]c(N)n2)cc1 | 0% | 0% | 16% | 1% | 0%
Oc1ccccc1N=Nc1ccccc1O | 1.4µM* | 4.6µM* | 4.6µM* | -24% | 9%
COc1ccc(Nc2nc3c(S(=O)(=O)c4ccccc4)nnn3c3ccc(Cl)cc23)c(OC)c1 | / | -16% | -8% | / | 0%
O=C(/C=C/c1ccccc1)Nc1cccc(S(=O)(=O)Nc2ccccc2F)c1 | 37% | 15µM* | 15µM* | ? | 8%
CC(C)(C)C(=O)NC(=S)Nc1ccc(F)cc1 | 10µM* | 3% | -10% | ? | 0%
CCOc1ccc(OCC)c(NC(=O)C2CCCN(C(=O)c3ccc(Cl)cc3)C2)c1 (stereo not given) | / | ? | ? | / | 3%
COc1ccccc1CCNC(=O)CCSc1nc(-c2ccco2)cc(C(F)(F)F)n1 | ? | 23µM* | ? | ? | -2%

Assay outcomes (PubChem)
